From PubChem BioAssay (NCI) come the findings set out here.

This is part of a sample that, as a whole, favours compounds with a hit. Of some 83,000 tested, about 20% had one in any assay.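 How to read the values: 0–100, growth inhibition (40 = 60% inhibited); 0, no net growth; -100 to 0, cell death (-40 = 40% of starting cells died; -100 = all dead).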 Values without a mark were called inactive. Activity calls are given as the source filed them. Rule for the calls: active = growth percent below 10; inactive = the rest.

Holding throughout (assay): NCI-60 one-dose screen, 48 h (100 = growth as untreated, 0 = no growth, -100 = all killed)
Conditions in all cases: 10 µM unless noted

The test system of assay [1] is NCI-H23 lung.
Assay [2] concerns NCI-H226 lung.
The subject of assay [3] is NCI-H322M lung.
Assay [4] relates to HOP-62 NSCLC.
Assay [5] has as its system NCI-H460 lung.
The test system of assay [6] is HOP-92 NSCLC.
Assay [7] relates to NCI-H522 lung.
Assay [8] deals with A549/ATCC NSCLC.
Assay [9] deals with 786-0 renal.
The subject of assay [10] is COLO 205 colon.

As to `CN1CCN(CCNC(=O)c2cccc(CN3c4cccc5c4C(=Cc4cccnc43)N(C)C5=O)c2)CC1`, the growth in [1] was 59.5%; in assay [2], 45%; in [3], 41.4%; in assay [4], 24.7%; in assay [5], 48.3%; in assay [6], 19.3%. The growth was 14.1% in [7], 33.9% in [8], 49.6% in assay [9] and 19.8% in [10].
Consider `CCN1C(=O)N(c2ccccc2)C2NC(=S)N(/N=C/C=C/c3ccccc3)C21` (stereo not given), for which the growth in assay [1] was 21.1%; in assay [2], 2.92% (active); in assay [3], 50.4%; in assay [4], 37.9%; in [5], 8.06% (active); in assay [6] it was 28.8%. Besides, the growth in assay [7] is 14.8%; in assay [8], 24.9%; in assay [9] it was 37.2%; in [10] it was -8.16% (active).
In the case of `O=C(NNc1ccccc1)c1ncc[nH]1`, the growth was 96.2% in [1]; 62.6% in assay [2]; 82.8% in assay [3]; 73% in assay [4]; 100% in [5]; 95.1% in assay [6]. For the same compound, the growth was 50.8% in [7], 64.4% in assay [8], 75.2% in assay [9] and 79.7% in [10].
For the compound `COc1cc(F)c(/C=C/c2cc(/C=C/c3cc(OC)c(OC)cc3F)n(-c3cc(F)cc(F)c3)n2)cc1OC`, the growth in assay [1] was -20.2% (active); in assay [2], 98.1%; in [3] it was 15.2%; in assay [4], 85.8%; in assay [5], 47%; in assay [6], 80.9%. Moreover, the growth in assay [7] is 47.1%; in assay [8] it was 44.1%; in assay [9] it was 88.3%; in assay [10], 115%.
Take `COc1ccc(-c2cc(-c3cccc(Cl)c3)c(C#N)c(=O)[nH]2)c(OC)c1`: the growth in [1] was 92.2%; in [2], 101%; in assay [3] it was 96%; in assay [4] it was 99.2%; in assay [5], 98.7%; in assay [6], 68%. For the same compound, the growth in assay [7] was 90.6%; in [8] it was 96.4%; in assay [9], 89.7%; in assay [10], 121%.
As to `CCCc1cc(C(N)=S)ccn1`, the growth is 108% in assay [1]; 100% in [2]; 101% in assay [3]; 106% in assay [4]; 111% in [5]; 95.1% in assay [6]. The growth in assay [7] was 93.6%; in [8] it was 103%; in [9], 95.6%; in assay [10], 107%.
As for `Nc1ncnc2c1C(c1ccc([N+](=O)[O-])cc1)c1sc3c(F)cccc3c1O2` (stereo not given), the growth in assay [1] was 86.8%; in [2] it was 62.9%; in [3], 93.6%; in assay [4], 116%; in assay [5], 89.4%; in [6], 107%. Moreover, the growth in assay [7] is 84.3%; in assay [8], 99.9%; in assay [9], 103%; in [10], 109%.
Take `CCN(CC)CC(=O)Nc1ccc2ncnc(Nc3ccc(Oc4cccc(F)c4)c(Cl)c3)c2c1`: the growth in [1] was 74.9%; in assay [2], 87.6%; in assay [3] it was 65.6%; in assay [4], 80.4%; in assay [5] it was 36.9%; in [6], 39.5%. Also, the growth in assay [7] was 64.6%; in assay [8], 55.7%; in assay [9], 59.7%; in assay [10], 68.8%.
Consider `COc1ccc(C(=O)N/N=C/c2ccc(O)cc2O)cc1Nc1ccnc(C(F)(F)F)c1`, for which the growth in assay [1] is 32.1%; in assay [2], 45%; in assay [3], 30.9%; in assay [4] it was 11.8%; in assay [5], 24.7%; in [6], 51.8%. Also, the growth in assay [7] is 36.2%; in assay [8] it was 53.3%; in [9] it was 3.75% (active); in assay [10], 37.1%.
As for `O=C(N=Nc1c(O)[nH]c2ccccc12)Nc1ccc(Br)cc1`, the growth is 101% in assay [1]; 83.6% in [2]; 70.9% in [3]; 98.4% in assay [4]; 92.1% in [5]; 66.5% in assay [6]. The growth in assay [7] is 72.3%; in [8], 98.9%; in [9] it was 89.6%; in [10], 97.8%.
Regarding `COc1nc2ccc(C)cc2cc1/C=[N+](\[O-])c1ccccc1`, the growth in [1] is 93.8%; in assay [2] it was 73.6%; in assay [3], 85.1%; in assay [4], 81.7%; in [5] it was 98.9%; in assay [6], 72.5%. Besides, the growth in assay [7] was 84.6%; in [8], 92.4%; in [9], 103%; in assay [10] it was 96%.
With `Cc1ccc(-c2nc3nc(-c4ccc(Cl)cc4)nc(N4CCCNCC4)c3o2)cc1`, the growth in [1] was 96.4%; in assay [2], 111%; in assay [3] it was 17.4%; in assay [4], 97.6%; in assay [5], -81.6% (active); in assay [6], 83.6%. In addition, the growth in assay [7] was 62.2%; in assay [8] it was -81.6% (active); in assay [9], -82.9% (active); in [10] it was -66.4% (active).
